Screening data deposited in PubChem BioAssay by The Scripps Research Institute Molecular Screening Center.
This is a sample that favours compounds with a hit; in the whole collection about 5.7% have one here.
ssDAF12 agonist: S. stercoralis DAF-12 nuclear receptor activators, primary screen, cell-based, luminescence, HEK293, GRIP1 co-expression, lit1-tk-luc | Nuclear hormone receptor DAF-12 (Strongyloides stercoralis) | HEK293 ssDAF-12/GRIP1 lit1-tk-luc reporter; % of 3 µM dafachronic acid response | activation, % at 6.8 µM | 370,000 compounds, 1% hits;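 active means activation above the mean over all tested compounds plus 3 SD, cut at about 0.9% in these data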;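 further: 0% = DMSO-only wells and 100% = 3 µM delta7-dafachronic acid wells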
hcDAF-12 act: H. contortus DAF-12 nuclear receptor activators, primary screen, cell-based, luminescence, HEK293, lit1-tk-luc reporter. 370,000 compounds, 1.4% hits. AID 652067, 2013. HEK293 hcDAF-12 lit1-tk-luc reporter; 0% DMSO, 100% Δ7-dafachronic acid. activation, % at 6.8 µM;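 active means activation above the mean of all tested compounds plus 3 SD, cut at about 5.5% in these data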;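 further: 100% = response to 3 µM Δ7-dafachronic acid high control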
AHR act: AHR activators, primary screen, cell-based, luminescence, luciferase reporter, human; activation, % at 5 µM; AHR-responsive luciferase reporter cells; AID 2796, 2010; Aryl hydrocarbon receptor (Homo sapiens), P35869; 320,000 compounds, 2.5% hits; in the data active means activation above about 47%;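 further: 0% = vehicle wells and 100% = reference agonist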
hgDAF-12 ag: H. glycines DAF-12 receptor agonists, primary screen, cell-based, luminescence, HEK293, GAL4 fusion, UAS-luciferase; Nuclear hormone receptor DAF-12 (Heterodera glycines), GAL4 fusion; HEK293 GAL4-hgDAF12 UAS-luciferase reporter, agonist luminescence; normalized to butyrate control; activation, % at 6.8 µM; 370,000 compounds, 1.8% hits; AID 687014, 2013;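 active means activation above a cutoff set at the mean of all screened compounds plus 3 SD, cut at about 10% in these data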;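 further: 0% = DMSO wells and 100% = sodium butyrate wells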
DAX1 inh-1: DAX1 (NR0B1) inhibitors on StAR promoter, primary screen, cell-based, luminescence, SF-1 (NR5A1), full-length DAX-1 | HEK293T StAR-luciferase reporter, SF-1/DAX-1 repression relief | 370,000 compounds, 1.1% hits | inhibition, % at 6.8 µM;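 active means inhibition above the mean over all tested compounds plus 3 SD, cut at about 3.6% in these data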;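 further: 0% = DAX-1 cells with DMSO and 100% = cells lacking DAX-1 with DMSO; higher inhibition means more luminescence from relief of DAX-1 repression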
DAX1 inh-2: DAX1 (NR0B1) inhibitors, primary screen, cell-based, HEK293, Gal4-DAX1, luciferase luminescence. inhibition, % at 6.75 µM. AID 504766, 2011. Nuclear receptor subfamily 0 group B member 1 (Homo sapiens), P51843. HEK293 Gal4-DAX1 luciferase reporter. 340,000 compounds, 0.99% hits;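 active means inhibition above the mean over all tested compounds plus 3 SD, cut at about 4.2% in these data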;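 further: 0% = DAX1-transfected cells with DMSO and 100% = empty-vector control cells with DMSO; inhibition shows as a rise in luminescence from relieved DAX1 repression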
Target sequence (P51843 207-470 limits assumed): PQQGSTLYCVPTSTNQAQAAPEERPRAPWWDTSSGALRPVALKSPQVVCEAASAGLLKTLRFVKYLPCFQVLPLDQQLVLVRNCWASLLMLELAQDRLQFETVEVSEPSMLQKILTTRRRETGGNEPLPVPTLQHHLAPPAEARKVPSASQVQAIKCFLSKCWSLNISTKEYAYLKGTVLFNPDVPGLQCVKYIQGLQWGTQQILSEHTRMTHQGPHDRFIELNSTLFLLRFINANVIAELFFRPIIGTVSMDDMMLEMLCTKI
LXRb hcDAF ctr: LXR agonists, Gal4 luciferase reporter, confirmation, counter-screen for hcDAF-12 agonist project, cell-based, luminescence, HEK293, H. contortus campaign; shares compounds with hcDAF-12 act; HEK293 Gal4-LXR tk-luc reporter, 24 h; normalized: DMSO 0%, positive control 100%; activation, % at 6.8 µM; 3,400 tested, under 10 active; AID 743027, 2013;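 active means mean percent activation of the reporter above a cutoff set as the average over tested compounds plus their standard deviation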
Target sequence (P55055 whole entry, looked up, the tested form may be a part): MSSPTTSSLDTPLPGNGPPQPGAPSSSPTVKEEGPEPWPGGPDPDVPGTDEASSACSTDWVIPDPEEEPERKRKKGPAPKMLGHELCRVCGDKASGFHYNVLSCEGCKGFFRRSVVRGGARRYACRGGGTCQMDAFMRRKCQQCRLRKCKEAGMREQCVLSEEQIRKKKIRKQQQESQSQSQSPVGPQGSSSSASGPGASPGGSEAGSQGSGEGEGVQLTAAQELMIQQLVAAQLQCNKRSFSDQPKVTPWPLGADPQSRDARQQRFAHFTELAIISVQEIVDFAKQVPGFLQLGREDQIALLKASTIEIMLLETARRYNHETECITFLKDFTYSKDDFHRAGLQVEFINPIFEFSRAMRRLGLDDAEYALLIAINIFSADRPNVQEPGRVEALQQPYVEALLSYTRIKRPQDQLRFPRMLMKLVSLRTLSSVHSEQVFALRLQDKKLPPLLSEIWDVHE
hcDAF12 ag: H. contortus DAF-12 receptor agonists, confirmation, cell-based, luminescence, HEK293, lit1-tk-luc, triplicate; shares compounds with hcDAF-12 act; HEK293 hcDAF-12 lit1-tk-luc reporter; % of Δ7-dafachronic acid response; activation, % at 6.8 µM; 3,400 compounds, 61% hits;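 active means mean activation across triplicate tests above the threshold derived from the earlier primary screen, cut at about 5.5% in these data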;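 further: 0% = DMSO only wells and 100% = 3 µM Δ7-dafachronic acid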
Active calls of the source: *; . = no result shown.

SMILES | ssDAF12 agonist | hcDAF-12 act | AHR act | hgDAF-12 ag | DAX1 inh-1 | DAX1 inh-2 | LXRb hcDAF ctr | hcDAF12 ag
CC(C)C[C@H]1CN=C(Nc2ccccc2)N1CC1CCC(C)CC1 (stereo partly drawn) | . | . | 0.0 | . | . | 0.8 | . | .
C[C@H](CO)N1C[C@H](C)[C@@H](CN(C)C(=O)c2cccnc2)Oc2ncc(Br)cc2C1=O | -0.6 | -0.9 | . | 0.5 | -0.8 | -0.6 | . | .
C/C(=N\Nc1ccc(F)cc1)c1ccncc1 | -0.3 | -0.4 | 32.6 | 5.4 | -0.6 | -0.7 | . | .
O=C(Nc1ccccn1)c1cc2ccccc2o1 | -0.1 | 10.3* | 28.5 | 3.3 | 2.9 | -3.6 | 0.7 | 13.1*
O=C(Nc1ccc2c(c1)OCCO2)C(c1cc2ccccc2o1)N1CCC(Cc2ccccc2)CC1 (stereo not drawn) | -1.9 | -2.6 | . | -5.3 | -4.2 | . | . | .
CCC1CCCCN1CCCNC(=O)Cn1c2ccccc2c2nc(=O)cc(C)n21 (stereo not drawn) | 0.2 | 8.2* | 15.3 | 1.7 | 1.1 | 0.1 | -0.1 | 6.7*
CSc1cccc(NC(=O)c2cccc3cccnc23)c1 | 2.3* | 11.9* | 47.0 | 10.6* | 0.7 | 1.5 | 0.6 | 8.5*
CCCNC(=O)C(Cc1ccccc1)NS(=O)(=O)c1cccc2nsnc12 (stereo not drawn) | -1.0 | -0.2 | 1.9 | 2.5 | -0.4 | 0.5 | . | .
Cc1cc(-c2nnc(CCC(=O)NCC(C)c3ccccc3)o2)no1 (stereo not drawn) | 0.0 | -1.0 | 6.2 | -0.5 | 1.4 | 0.7 | . | .
c1ccc(CSc2nnc(-c3cccnc3)o2)cc1 | -0.7 | -0.5 | 1.3 | 8.9 | 1.1 | 1.8 | . | .
Cc1ccc(NC(=O)c2ccc(F)cc2F)cc1 | 0.3 | 8.9* | 20.2 | 8.2 | 1.7 | 2.5 | 1.4 | 4.3
CCCc1nc2c3ccccc3ccn2c1Cc1cccc(Cl)c1 | 0.8 | 6.7* | . | 12.3* | 1.7 | . | 0.5 | 7.1*
COc1ccccc1N1CCN(CCN2C(=O)C3CCCN3C2=O)CC1 (stereo not drawn) | -1.2 | -0.1 | 0.8 | 0.0 | 0.0 | -0.3 | . | .
CN(C)c1cccc(NC(=O)c2ccco2)c1 | -0.6 | 6.7* | 26.6 | -0.1 | 0.3 | 0.3 | 0.2 | 5.3
CSCCC(NC(=O)c1ccc(Cl)cc1)C(=O)OCC(=O)NCc1ccco1 (stereo not drawn) | -0.7 | 0.5 | 1.5 | -0.5 | 0.8 | -0.6 | . | .
Cc1ccc(S(=O)(=O)NCC(=O)N2CCN(c3ccccn3)CC2)s1 | -1.4 | -0.6 | . | -3.4 | -1.5 | . | . | .
CCn1c(C)c(/C=N/Nc2nc3ccccc3s2)c2ccccc21 | 0.3 | 11.6* | 44.1 | 10.8* | 0.9 | -0.8 | 0.3 | 3.7
COc1ccccc1C(=O)NNC(=O)C1CC=CCC1 (stereo not drawn) | 4.0* | 7.2* | 20.1 | 3.1 | 0.1 | 2.5 | 0.1 | 7.2*
Clc1ccc(-c2nc3c4ccccc4ccn3c2Cc2ccsc2)cc1 | 0.1 | 8.8* | . | 7.6 | 1.9 | . | 0.1 | 5.8*
Cc1ccc(C)c(NC(=O)c2cc3ccccc3o2)c1 | 0.6 | 7.8* | . | 10.7* | 0.9 | 2.9 | 0.6 | 9.4*
Cc1ccc2cc(/C=N/Nc3nc4ccccc4[nH]3)c(Cl)nc2c1 | 0.9* | 13.2* | . | 11.5* | 1.8 | -1.1 | 0.9 | 14.9*
Cc1ccc(Cn2cc(CN3CC(N4CCSCC4)CS3(=O)=O)nn2)cc1 (stereo not drawn) | -1.0 | -1.0 | . | -1.5 | 2.4 | . | . | .
COC(=O)[C@@]12CCCCC3=C1N(CCC3)C(=O)[C@H]2CC(=O)NCc1cccs1 | -1.2 | -1.9 | . | 3.5 | 0.2 | . | . | .
CC(=O)N[C@@H](Cc1ccc(O)cc1)CN1C(N)=NC[C@@H]1CC(C)C | 0.2 | 6.8* | -0.6 | 0.5 | 0.9 | -0.4 | -0.2 | 0.2
CC1CC(=O)NN1C(=O)c1ccccc1 (stereo not drawn) | -1.5 | 0.0 | -1.5 | 1.6 | 0.0 | 0.3 | . | .
SMILES | ssDAF12 agonist | hcDAF-12 act | AHR act | hgDAF-12 ag | DAX1 inh-1 | DAX1 inh-2 | LXRb hcDAF ctr | hcDAF12 ag
COc1ccc(Nc2nc3ccccc3n3cnnc23)cc1Cl | -0.9 | -0.4 | 3.8 | 0.3 | -0.1 | -0.8 | . | .
C/C(=C\C(=S)Nc1ccccc1)Nc1ccc2ccccc2c1 | 0.1 | 6.9* | 38.9 | 3.0 | 0.5 | -0.7 | 0.5 | 5.3
CCN(CC)S(=O)(=O)c1ccc(-c2nnc3sc4cccc(C)c4n23)cc1 | 0.6 | 7.1* | 15.4 | 5.5 | -0.2 | -2.5 | -0.4 | 4.0
O=C(Nc1ccccc1F)c1csc(COCCO)n1 | 0.0 | 0.0 | . | 4.0 | 1.5 | . | . | .
Cc1ccsc1/C=N/NC(=O)c1ccc2c(c1)OCCO2 | 0.8 | 8.1* | 22.2 | 12.6* | 2.5 | -0.7 | 2.0 | 11.5*
Cc1cc(Br)cn2c(Cc3ccccc3)c(C3CCCCC3)nc12 | -0.7 | 1.7 | . | 2.5 | 0.2 | . | . | .
Cc1ccc(NC2=C(Cl)C(=O)c3ccccc3C2=O)cc1 | 1.3* | 7.4* | 0.1 | 9.3 | 1.6 | 0.1 | 0.2 | 5.9*
Cn1c(=NN=Cc2ccccc2OCCO)sc2ccccc21 | 1.7* | 7.8* | . | 9.5 | 3.5 | 1.8 | 0.4 | 7.9*
COc1ccc(-c2ccc(OC)cc2)cc1 | -0.4 | 0.8 | 2.7 | 1.4 | -0.1 | 1.9 | . | .
COc1cccc(-c2cc(C(=O)Nc3cccnc3)c3ccccc3n2)c1 | -1.0 | -1.4 | 19.3 | -2.8 | -2.4 | -0.7 | . | .
c1cncc(-c2noc(-c3cccc4ccccc34)n2)c1 | 1.2* | 7.0* | 59.3* | 8.9 | 0.1 | 1.6 | 1.1 | 15.6*
Cc1ccc(NC(=O)c2cc3ccccc3cc2O)cc1 | 0.8 | 10.4* | 36.2 | 9.9 | 1.3 | 4.5* | 1.2 | 9.2*
